PubChem BioAssay

Test system: Human papillomavirus type 1a protein E7 (residues 44-93)
Assay: HPV1a E7 fragment binders on microarrays, primary screen, biochemical, small-molecule microarray, residues 44-93, 635 nm fluorescence (AID 1108);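 note: E7 fragment applied at 1 µg/mL in TBST for 1 h at 4 C; score combines spot fluorescence with its signal to noise ratio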
Conditions: small-molecule microarray binding, fluorescence 635 nm; higher = more signal

**Q.** `COCCOC(=O)N1C(=O)[C@@]2(c3cc(C#CCNC(N)=O)ccc31)[C@H](C(N)=O)[C@H]1C(=O)O[C@H](c3ccccc3)[C@H](c3ccccc3)N1[C@@H]2c1ccccc1OCCO` was tested. Which composite z-score did it give?
**A.** 0.989

**Q.** For `COC(=O)[C@@H]1N=C(c2ccc(OCCCO)cc2)O[C@@H]1C`, which composite z-score is on record?
**A.** 0.783

**Q.** How did the composite z-score turn out when `O=C(c1ccccc1)N1C(=O)[C@]2(Cc3ccccc31)N=C(c1ccc(OCCCO)cc1)O[C@@H]2c1ccccc1` was run?
**A.** 1.44

**Q.** For `O=C(NCCN1CCOCC1)[C@@H]1c2ccccc2C(=O)N(C2Cc3ccccc3C2)[C@H]1c1ccc(CO)cc1`, which composite z-score is on record?
**A.** 1.4

**Q.** How did the composite z-score turn out when `CCCCC(CC)C(O)C1C=CC2C(=O)N(C)C(=O)C2N1Nc1ccccc1` (configuration not stated) was run?
**A.** 1.4

**Q.** For `CC[C@@H]1C=C(C(=O)O)[C@H](c2ccc(C#N)cc2)N1S(=O)(=O)c1ccc(C)cc1`, which composite z-score is on record?
**A.** 0.458

**Q.** How did the composite z-score turn out when `[N-]=[N+]=Nc1ccccc1C[C@@]1(C(N)=O)N=C(c2ccc(OCCCO)cc2)O[C@@H]1c1ccccc1N=[N+]=[N-]` was run?
**A.** 1.03

**Q.** For `C=CC[C@@H](OC(=O)Nc1ccc(SC)cc1)c1ccc(O)c(F)c1`, which composite z-score is on record?
**A.** -0.148

**Q.** Which composite z-score does the source give for `CS(=O)(=O)CCOC(=O)C1=CC(c2ccc(CO)cc2)=CC(C2CC2)N(Cc2sc3ccccc3c2Cl)C=C1C(=O)OCCS(C)(=O)=O` (configuration not stated) here?
**A.** 0.491

**Q.** For `CCOC(=O)C[C@H]1[C@H](OC(=O)c2ccccc2-c2ccccc2)[C@@H](NC(=O)c2ccc3ccccc3n2)c2cc(OCCCO)ccc2N1C(=O)Cc1ccc(OC)cc1`, which composite z-score is on record?
**A.** 0.345

**Q.** Which composite z-score does the source give for `CCOC(=O)C1=C[C@@H](C(C)(C)C)N(S(=O)(=O)c2ccc(C)cc2)[C@H]1c1cccc2ccccc12` here?
**A.** 1.28

**Q.** Which composite z-score does the source give for `Cc1ccc(S[C@]2(C(=O)O)CC(=O)N(C3CCCCC3)[C@@H]2c2ccc(CO)cc2I)cc1` here?
**A.** 1.35
